# Sampled rows, rich in hits. Any-hit rate of the full collection: about 10%.
# HEK293 tox = cytotoxic compounds in HEK 293 cells; HEK 293 viability, ATP luminescence (CellTiter-Glo), 48-72 h; Potency, µM (highest dose often 115 µM), for the others: at the highest dose activity change, negative = cytotoxicity, hits mostly inhibitors; actives 6.6% (n = 94,000); AID 1345083; also: nearly all actives have a fitted effect of over 60% in size
#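 Read-out: CellTiter-Glo ATP luminescence. Cells: HEK 293, 250 cells/well. Exposure: 48 or 72 hr, 37 degree Celsius.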
# FLuc inh = inhibitors of firefly (Photinus pyralis) luciferase | AID 1347043 | Potency, µM (series often up to 115 µM), most hits filed as inhibitors | purified P. pyralis luciferase, luminescence, biochemical | actives 2.5% (n = 76,000) | P08659; also: nearly all actives have a fitted effect of over 65% in size
#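 FLuc 10nM, D-luciferin 10uM, ATP 10uM, Mg acetate 10mM, Tris acetate pH 7.5, Tween/BSA; cpd qHTS; enzyme added last; CCD luminescence.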
# GPT2 inh = GPT2 alanine aminotransferase inhibition; Q8TD30; Recombinant GPT2, coupled pyruvate oxidase/HRP Amplex Red fluorescence; Potency, µM (series often up to 57.7 µM), for inactives: at the highest dose activity change, negative = inhibition, actives largely listed as inhibitors; actives 0.25% (n = 100,000); also: nearly all actives have a fitted effect of over 60% in size
# Target sequence (Q8TD30 whole entry, looked up): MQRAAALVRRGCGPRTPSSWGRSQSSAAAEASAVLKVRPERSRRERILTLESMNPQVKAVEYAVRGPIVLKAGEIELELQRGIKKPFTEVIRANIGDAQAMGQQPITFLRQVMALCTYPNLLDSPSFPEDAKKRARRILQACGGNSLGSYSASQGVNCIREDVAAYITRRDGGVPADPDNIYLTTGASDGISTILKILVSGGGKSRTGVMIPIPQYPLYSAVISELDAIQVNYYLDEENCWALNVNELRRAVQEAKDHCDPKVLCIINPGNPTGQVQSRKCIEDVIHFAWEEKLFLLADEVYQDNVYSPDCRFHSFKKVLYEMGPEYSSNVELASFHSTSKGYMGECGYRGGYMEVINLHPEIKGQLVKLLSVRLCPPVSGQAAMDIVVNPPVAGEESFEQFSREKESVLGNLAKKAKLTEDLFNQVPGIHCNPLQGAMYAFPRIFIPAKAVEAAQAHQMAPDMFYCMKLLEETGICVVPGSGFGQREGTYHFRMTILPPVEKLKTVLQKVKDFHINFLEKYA
#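 Recombinant GPT2 (10ng/uL) with 250uM a-KG and 2mM L-alanine, 30 min at room temperature, in HEPES pH 7.5 buffer. Pyruvate detected by pyruvate oxidase/HRP/Amplex Red fluorescence after 30 min in the dark; AOA (50uM) as positive control.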
# NPR1 antag = human Npr1 receptor antagonism | Potency, µM (titrated, usually from 46.3 µM), for the others: at the top dose activity change, negative = inhibition, actives largely listed as inhibitors | actives 1.6% (n = 76,000) | HEK293 hNpr1 GloSensor cGMP, ANP-stimulated luminescence | AID 1347048; calls by dose curve; also: nearly all actives have a fitted effect of over 60% in size
#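 HEK293 cells stably expressing human Npr1 and cGMP GloSensor pGS-40F, loaded 2 h with 2% GloSensor reagent, given compound 30 min at room temperature. Luminescence read before and 20 min after 0.1 nM hNppA.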
# 3T3 cytotox = NIH 3T3 cell cytotoxicity; NIH 3T3 viability, CellTiter-Glo ATP luminescence, 48-72 h; Potency, µM (top dose mostly 96.7 µM), for inactives: top-dose activity change, negative = cytotoxicity, hits mostly inhibitors; actives 4.3% (n = 94,000); AID 1345082; also: nearly all actives have a fitted effect of over 55% in size
#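 ATP-dependent luminescence (CellTiter-Glo) served as the viability signal for NIH 3T3 cells treated with compound for 48 or 72 hr at 37 °C.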
# The depositor's hits bear a star; i = inactive; ? = inconclusive; . = not tested or not shown; [ ] = remark or other dose. Unless noted, calls follow the shape of the dose curve; as a rule, active = well fitted curve in the direction sought with a large enough effect; inconclusive = small, poorly fitted or top-dose-only effect, or another doubt; inactive = no such curve, though single readings can be large; an effect the other way counts as inactive or inconclusive. % is scaled to controls: 0 for no effect and ±100 for the full control effect; potency is read from the fitted curve at half-maximal effect.
SMILES,HEK293 tox,FLuc inh,GPT2 inh,NPR1 antag,3T3 cytotox
CC(C)c1cccc(NC(=O)c2ccc3c(c2)N(C)C2CCCCN2C3=O)c1 (centres undefined),28.2µM*,i,i,-6.2%,?
NC(=O)c1ccc(Nc2cnc3ccc(-c4ccccc4)nn23)cc1,?,i,-29.1%[88.5 µM],-9.5%[70.6 µM],28.2µM*
O=C(NCC1CN(Cc2cccc(O)c2)CC12CN(c1ccccc1)C2)c1ccccc1 (centres undefined),?,i,-5.4%[88.5 µM],-17.5%[70.6 µM],28.2µM*
Fc1ccccc1-c1noc(-c2ncn3c2COC(c2ccccc2Cl)C3)n1 (centres undefined),?,15.8µM*,-1.3%,-11.9%,?
O=C(CCCc1cn[nH]c1)N1CCCC(CCc2c(F)cccc2F)C1 (centres undefined),50.1µM*,i,i,-20.7%,?
O=C(c1cccc(F)c1)N1CCN(C(=O)c2nnn3c2COC(c2ccc(F)cc2)C3)CC1 (centres undefined),?,i,i,?,-17.7%
Fc1cccc(-c2cc(-c3cn[nH]c3)c3cncn3c2)c1,?,i,0.0%[88.5 µM],-13.3%[70.6 µM],?
COc1cc(F)ccc1-c1cc2c(nc1OC)nc(CC1CC1)n2C,?,i,-6.4%[88.5 µM],-0.7%[70.6 µM],?
COc1ccc(-c2nc(N3CCOCC3)cc3c2CN(Cc2ccccc2)C3=O)cc1,?,?,-7.9%[88.5 µM],-21.6%[70.6 µM],?
OC1(c2csc(CN3CCOCC3)n2)CCN(CC2CC2)CC1,0.1%[172 µM],i,i,-3.8%[70.6 µM],-16.4%[174 µM]
COc1ccccc1C(=O)N1CCCn2nc(C)c(-c3ccccc3-c3ccccc3)c21,89.1µM*,i,i,-1.0%[70.6 µM],?
COc1cccc(-c2cn3c(n2)N(C(=O)c2ccoc2)CCC3)c1,?,i,-1.7%,-1.8%,i
Cc1ccc(C2Cn3nnc(C(=O)N4CCN(C(=O)c5cccs5)CC4)c3CO2)cc1 (centres undefined),-29.5%,i,i,-26.0%,?
O=C(C1CCCC1)N1CC2(CCN(Cc3cccnc3)C2)Cc2ccccc21 (centres undefined),44.7µM*,.,?,.,?
CCn1c(CC2CCN(Cc3ccccc3C#N)CC2)nn(C)c1=O,i,i,0.3%,-3.5%,1.7%
Cc1cccc(C(=O)Nc2ccc3ncnc(N4CCCCC4)c3c2)c1,?,i,-39.2%,-27.1%,?
c1csc(-c2nc3nccc(-c4ccsc4)n3n2)c1,?,i,i,0.7%,?
CCOc1ccccc1NC(=O)Cn1c(N2CCc3ccccc3C2)nc(C)cc1=O,?,i,-8.1%,?,?
CN1Cc2ccc(NCc3ccccc3)nc2C(C)(C(=O)NCCOc2ccccc2)C1 (centres undefined),?,63.1µM*,-26.1%[88.5 µM],?,?
COc1cc(-c2nccc3c(=O)cc(N(C)c4ccccc4)oc23)ccn1,?,i,2.6%[88.5 µM],2.0%[70.6 µM],10µM*
COc1ccc(C(CC(=O)NCc2ccccc2)c2c[nH]c3ccccc23)cc1OC (centres undefined),3.3%,i,?,-8.6%,-11.8%
COc1ccc(Nc2ccc3c(n2)CN(Cc2ccccc2)C(=O)CO3)cn1,79.4µM*,i,i,-24.2%[70.6 µM],?
CC1=C(C(=O)O)/C(=C\CO[C@@H]2O[C@H](CO)[C@@H](O)[C@H](O)[C@H]2O)C(OC(=O)/C=C/c2ccc(O)cc2)C1 (some centres undefined),.,.,i,.,.
CC(C)CN1C(=O)c2cccn2CC1C(=O)NCCCN1CCc2ccccc2C1 (centres undefined),-8.2%,i,i,-3.5%,-5.3%
CN(C)CCCC(=O)N1CCC(n2c(=O)[nH]c3ccccc32)CC1,-24.0%[172 µM],.,i,.,2.7%[138 µM]
SMILES,HEK293 tox,FLuc inh,GPT2 inh,NPR1 antag,3T3 cytotox
COc1cccc(CC2(CO)CCCN(c3ccc(-c4nccn4C)nn3)C2)c1 (centres undefined),20µM*,i,i,-9.7%,?
CC1=C[C@@H](CNC(=O)c2ccccc2)[C@H](C(C)C)C[C@H]1Cc1nc2ccncc2[nH]1,79.4µM*,i,i,?,?
COc1ccccc1CNC(=O)C1CCCN1Cc1cccc(-c2ccc(C)c(Cl)c2)c1 (centres undefined),39.8µM*,.,.,.,39.8µM*
O=C(C1CCCCC1)N1Cc2[nH]cnc2C[C@H]1c1nc(-c2ccc3ccccc3c2)no1,?,?,-7.1%[88.5 µM],-21.7%[70.6 µM],79.4µM*
Cc1ncsc1C(=O)N1CCC2(CC1)OC(=O)N(Cc1ccccc1F)C2(C)c1ccccc1 (centres undefined),-29.4%,i,-24.7%,2.1%,10µM*
CC1=C[C@@H](CNC(=O)CCC(=O)O)[C@H](C(C)C)C[C@H]1CC(=O)N1CCN(c2ccccn2)CC1,i,i,?,3.1%,-2.7%
O=C(C1CCCN(c2nccc(Nc3ccccc3F)n2)C1)N1CCN(c2ncccn2)CC1 (centres undefined),?,.,i,.,?
C[S+](=O)([O-])c1ccc(-c2nnc3ccc(C(=O)NCCc4ccccc4)cn23)cc1,-12.8%,.,i,.,-19.8%
Cn1cc(-c2cccc(CCOc3cnc4c(ccn4CC(=O)O)c3)c2)cn1,-0.5%[172 µM],70.8µM*,-1.4%[88.5 µM],3.0%[70.6 µM],?
CN1CCC(N[C@H]2C[C@@H](Cc3cc(C(C)(C)C)on3)C2(C)C)CC1,28.2µM*,i,-8.2%[88.5 µM],1.6%[70.6 µM],50.1µM*
CO[C@H]1C(=O)N(C2CCN(C(=O)c3n[nH]c4ccccc34)CC2)[C@H]1c1ccncc1,-0.1%,i,-2.2%,3.8%,-27.0%
O=C(c1ccsc1)N1CCN(c2cc(-c3ccc(Cl)cc3)[nH]n2)CC1,?,i,i,-25.7%,25.1µM*
CCNC(=O)N[C@@H]1C=C[C@@H](c2c(C)nn(-c3ccc(OC)cc3)c2C)C1,?,?,0.5%[88.5 µM],10µM*,50.1µM*
Cc1ccc(NS(=O)(=O)c2ccccc2)c(=O)n1CC(=O)N1CCCCC1,-21.1%,i,3.8%,2.4%,-8.8%
O=C(NCc1ccc(F)cc1F)C1CCN(C(=O)c2ncn3c2COC(c2ccccc2)C3)CC1 (centres undefined),-1.5%,35.5µM*,i,-10.0%,i
CCC(C)NC(=O)N1CC(n2cc(C(=O)N(C)CCOC)nn2)C1 (centres undefined),-4.6%,i,4.4%,2.2%,-8.9%
COCCNC(=O)c1ccc2c(c1)NC(C)(COc1ccc(OC)cc1)CO2 (centres undefined),?,i,3.1%[88.5 µM],-18.8%[70.6 µM],?

# Source: PubChem (National Center for Advancing Translational Sciences (NCATS))
